Test results published in PubChem BioAssay AID2549 (National Center for Advancing Translational Sciences (NCATS), 2010).
Screen size: about 240,000 compounds; about 1,300 (0.54%) were called active. About 1% were inconclusive and are not listed. The call rests on the fitted dose curve; in most records, active means well fitted inhibition curve with a large enough effect; inconclusive means small, poorly fitted or top-dose-only effect; inactive means flat fitted curve, though single readings scatter. Only a selection was taken, and actives are over-represented in it overall.

The compounds below were run against ATP-dependent DNA helicase Q1 (Homo sapiens) (UniProt P46063) (assay: qHTS Assay for Inhibitors of RecQ-Like Dna Helicase 1 (RECQ1)). Conditions: RECQ1 DNA unwinding, red fluorescence kinetic read; series mostly up to 57.3 µM.
In short: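 RECQ1T1 50 nM; forked duplex (20 bp + 30-nt ss tails) 200 nM, ATP 2 mM final; pH 8.0, 2 mM MgCl2, 2.5 ug/ml poly(dI-dC); 15 min compound preincubation; discontinuous kinetic read over 2 h at RT.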
Further: nearly all actives have a fitted effect of over 30% in size.
Potency means the concentration at half of the fitted maximal effect.

ATP-dependent DNA helicase Q1 (Homo sapiens), sequence (P46063 whole entry, looked up): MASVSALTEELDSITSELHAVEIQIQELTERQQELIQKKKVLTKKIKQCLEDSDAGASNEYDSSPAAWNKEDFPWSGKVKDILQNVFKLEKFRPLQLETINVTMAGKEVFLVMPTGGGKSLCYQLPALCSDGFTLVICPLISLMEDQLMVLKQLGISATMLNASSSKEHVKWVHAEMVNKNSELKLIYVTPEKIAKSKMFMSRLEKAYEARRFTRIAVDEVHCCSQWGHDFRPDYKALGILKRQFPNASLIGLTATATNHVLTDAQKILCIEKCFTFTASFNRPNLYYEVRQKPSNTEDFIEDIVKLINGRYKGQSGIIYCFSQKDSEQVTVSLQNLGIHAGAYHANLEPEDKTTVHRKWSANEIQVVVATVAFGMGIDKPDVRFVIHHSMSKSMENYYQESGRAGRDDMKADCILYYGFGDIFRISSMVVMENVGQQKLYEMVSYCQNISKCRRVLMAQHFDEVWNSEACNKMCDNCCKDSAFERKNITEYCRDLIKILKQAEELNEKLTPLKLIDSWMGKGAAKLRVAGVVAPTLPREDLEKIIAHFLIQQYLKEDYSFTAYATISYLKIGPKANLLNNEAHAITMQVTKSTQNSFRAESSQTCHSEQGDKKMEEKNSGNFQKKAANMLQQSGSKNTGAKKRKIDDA

Potency, active:
CCc1ccc2nc3sc(C(=O)Nc4nnc(CC)s4)c(N)c3cc2c1 31.6 µM, O=C1CSC(=S)N1/N=C/c1ccc(O)c([N+](=O)[O-])c1 25.1 µM, O=C(N/N=C/C=C/c1ccco1)c1cccs1 35.5 µM, CC12CCC(C(=O)N(NC(=O)c3ccccc3O)C1=O)C2(C)C (centres undefined) 39.8 µM, Oc1ccc(O)c2c(O)cccc12 3.98 µM

Potency, inactive:
CC(C)C(=O)Nc1c(O)c2ccccc2[nH]c1=O, S=C(NCCc1ccccc1)N1CCn2cccc2C1c1ccncc1 (centres undefined), C=C1CCN(C(CC(C)C)C(=O)N2CCOCC2)S(=O)(=O)c2ccccc21 (centres undefined), O=C(Nc1nnc(SCc2ccccc2)s1)c1ccco1, Cc1nc2ccc(C(=O)N3CCN(c4ccccc4)CC3)cc2s1, CCC(C)NC(=O)CSC1=Nc2ccccc2C2=NC(CCC(=O)NCc3ccco3)C(=O)N12 (centres undefined), COc1ccc(NC(=O)COc2ccc(C(=O)OCC(=O)N(C)C3CCS(=O)(=O)C3)cc2OC)cc1 (centres undefined), COc1ccc2c(=O)cc(-c3ccccc3)oc2c1O, O=C(Nc1cc(C(=O)Nc2ccc(S(=O)(=O)O)cc2)cc(C(=O)Nc2ccc(S(=O)(=O)O)cc2)c1)Nc1cc(C(=O)Nc2ccc(S(=O)(=O)O)cc2)cc(C(=O)Nc2ccc(S(=O)(=O)O)cc2)c1, COc1ccc(C2/C=C\CN(C(=O)c3ccc(C)cc3)C(Cc3ccccc3)C(=O)N2Cc2ccc(F)cc2)cc1 (centres undefined), Cc1ccc(NC(=O)CSc2nnc(CNC(=O)c3ccccc3F)o2)cc1, S=c1[nH]c2ccccc2c2ccccc12, CC[C@H](C)[C@H](NC(=O)[C@H](CCCNC(=N)N)NC(=O)[C@H](CCCNC(=N)N)NC(=O)[C@H](CC(C)C)NC(=O)[C@H](Cc1ccccc1)NC(=O)CNC(=O)CNC(=O)[C@@H](N)Cc1ccc(O)cc1)C(=O)N[C@@H](CCCNC(=N)N)C(=O)N1CCC[C@H]1C(=O)N[C@@H](CCCCN)C(=O)N[C@@H](CC(C)C)C(=O)N[C@@H](CCCCN)C(=O)N[C@@H](Cc1c[nH]c2ccccc12)C(=O)N[C@@H](CC(=O)O)C(=O)N[C@@H](CC(N)=O)C(=O)N[C@@H](CCC(N)=O)C(=O)O, NCCC(=O)c1ccccc1N, NC(=O)c1sc(-c2ccsc2)cc1N, COc1ccc(Cl)cc1C(=O)NNC(=S)NC1CCCC1, CC(Cc1ccccc1)C(=O)N(C)Cc1ccccc1 (centres undefined), CC(O)[C@@H](N)C(=O)O (some centres undefined), CCCOc1ccc(NC(=O)CC2C(=O)N(C)C(=S)N2Cc2ccc3c(c2)OCO3)cc1 (centres undefined), C=CCn1c(SCc2csc(C)n2)nc2scc(-c3ccc(C)o3)c2c1=O, Cc1ccc(CNC(=O)C2(C(F)(F)F)C/C(=C\CCO)CCCO2)o1 (centres undefined), H-EHIPA-OH, O=[N+]([O-])c1cccc(Nc2c3ccccc3nc3ccccc23)c1, Nc1nc(SCc2ccccc2Cl)n[nH]1
